# Experimental data: article PMC7862700, “An all-to-all approach to the identification of sequence-specific readers for epigenetic DNA modifications on cytosine”
# Experiments:
# Assay in all cases: DAPPL (digital affinity profiling via proximity ligation, sequencing); 10 mM Tris-HCl pH 7.5, 50 mM NaCl, 1 mM DTT, 4% glycerol, room temperature, 30 min; GST-TFs on glutathione beads, 16-mer random dsDNA library, 0.1% formaldehyde crosslink after washing; high values mean tight binding
# [1] = molecular target: T1, FLI1 (Homo sapiens, UniProt Q01543 1-452); details: protein: recombinant; tags: N-terminal GST; dsDNA, one strand shown
# T1 sequence: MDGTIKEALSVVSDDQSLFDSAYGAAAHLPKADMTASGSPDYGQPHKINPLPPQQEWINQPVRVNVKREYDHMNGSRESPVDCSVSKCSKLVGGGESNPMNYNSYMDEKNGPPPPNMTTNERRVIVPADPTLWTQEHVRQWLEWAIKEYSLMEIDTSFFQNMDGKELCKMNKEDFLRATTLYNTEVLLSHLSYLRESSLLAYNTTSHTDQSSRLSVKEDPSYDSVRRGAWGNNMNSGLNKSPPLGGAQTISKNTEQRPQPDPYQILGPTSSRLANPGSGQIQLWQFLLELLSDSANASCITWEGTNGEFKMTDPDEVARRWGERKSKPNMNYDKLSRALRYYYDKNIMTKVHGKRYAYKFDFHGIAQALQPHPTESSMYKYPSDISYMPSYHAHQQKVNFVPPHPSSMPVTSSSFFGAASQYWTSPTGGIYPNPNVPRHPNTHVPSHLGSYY
# Method in brief: (§1)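 Sequencing on an Illumina NextSeq500 followed washing, crosslinking with 0.1% formaldehyde, proximity ligation (BsaI/T4 ligase, 1 h, 37 °C) and PCR amplification of pools that had been incubated for 30 min at room temperature with 200 nmole of a random double-stranded 16-mer DNA library in Tris/NaCl/DTT/glycerol buffer. Each pool held DNA-barcoded human transcription factors, expressed in yeast as GST fusions and captured on glutathione beads, plus a tag-only sample. Binding signal is a hexamer's read frequency for a factor divided by its frequency in the tag-only sample.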
# [2] = molecular target: T2, ELK1 (Homo sapiens, UniProt P19419 1-428); details: protein: recombinant; tags: N-terminal GST; dsDNA, one strand shown
# T2 sequence: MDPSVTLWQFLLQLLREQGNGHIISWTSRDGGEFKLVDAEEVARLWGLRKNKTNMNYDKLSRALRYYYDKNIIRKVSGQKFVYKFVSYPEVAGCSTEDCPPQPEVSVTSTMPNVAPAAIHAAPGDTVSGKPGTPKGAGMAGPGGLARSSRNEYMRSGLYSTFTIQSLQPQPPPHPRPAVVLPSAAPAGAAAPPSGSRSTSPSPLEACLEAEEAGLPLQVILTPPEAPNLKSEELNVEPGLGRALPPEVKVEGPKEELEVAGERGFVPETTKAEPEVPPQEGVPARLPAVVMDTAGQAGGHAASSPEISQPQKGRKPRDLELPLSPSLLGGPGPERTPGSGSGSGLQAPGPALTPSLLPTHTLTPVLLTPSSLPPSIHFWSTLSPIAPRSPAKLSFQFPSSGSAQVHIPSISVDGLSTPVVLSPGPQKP
# Method in brief: as §1
# [3] = molecular target: T3, GABPA (Homo sapiens, UniProt Q06546 1-454); details: protein: recombinant; tags: N-terminal GST; dsDNA, one strand shown
# T3 sequence: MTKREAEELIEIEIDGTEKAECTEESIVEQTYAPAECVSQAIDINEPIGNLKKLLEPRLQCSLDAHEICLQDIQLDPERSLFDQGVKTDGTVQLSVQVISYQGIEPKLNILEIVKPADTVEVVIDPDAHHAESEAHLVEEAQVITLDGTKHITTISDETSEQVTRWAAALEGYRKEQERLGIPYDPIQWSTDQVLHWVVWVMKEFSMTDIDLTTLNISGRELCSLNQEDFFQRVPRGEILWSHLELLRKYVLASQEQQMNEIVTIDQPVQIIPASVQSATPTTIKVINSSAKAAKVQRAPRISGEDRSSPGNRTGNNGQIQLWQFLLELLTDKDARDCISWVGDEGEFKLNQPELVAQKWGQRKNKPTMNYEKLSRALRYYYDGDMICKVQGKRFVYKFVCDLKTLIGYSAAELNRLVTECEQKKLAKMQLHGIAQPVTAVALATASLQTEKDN
# Method in brief: as §1
# [4] = molecular target: T4, ERG (Homo sapiens, UniProt P11308 1-479); details: protein: recombinant; tags: N-terminal GST; dsDNA, one strand shown
# T4 sequence: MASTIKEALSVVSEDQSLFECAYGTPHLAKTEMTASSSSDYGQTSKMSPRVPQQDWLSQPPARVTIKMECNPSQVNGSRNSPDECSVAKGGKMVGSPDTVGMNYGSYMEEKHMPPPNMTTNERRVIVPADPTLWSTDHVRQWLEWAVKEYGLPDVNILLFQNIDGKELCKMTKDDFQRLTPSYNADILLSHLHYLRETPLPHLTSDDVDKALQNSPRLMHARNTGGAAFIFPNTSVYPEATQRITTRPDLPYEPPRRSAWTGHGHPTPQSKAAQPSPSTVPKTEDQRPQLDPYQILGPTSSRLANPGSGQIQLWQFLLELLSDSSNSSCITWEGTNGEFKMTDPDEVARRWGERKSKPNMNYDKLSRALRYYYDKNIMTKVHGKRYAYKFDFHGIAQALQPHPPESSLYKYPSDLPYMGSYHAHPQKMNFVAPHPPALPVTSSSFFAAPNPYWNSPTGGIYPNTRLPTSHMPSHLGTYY
# Method in brief: as §1
# [5] = molecular target: ELF1 (Homo sapiens, UniProt P32519 1-619); details: protein: recombinant; tags: N-terminal GST; dsDNA, one strand shown
# Sequence of ELF1 (P32519 whole entry): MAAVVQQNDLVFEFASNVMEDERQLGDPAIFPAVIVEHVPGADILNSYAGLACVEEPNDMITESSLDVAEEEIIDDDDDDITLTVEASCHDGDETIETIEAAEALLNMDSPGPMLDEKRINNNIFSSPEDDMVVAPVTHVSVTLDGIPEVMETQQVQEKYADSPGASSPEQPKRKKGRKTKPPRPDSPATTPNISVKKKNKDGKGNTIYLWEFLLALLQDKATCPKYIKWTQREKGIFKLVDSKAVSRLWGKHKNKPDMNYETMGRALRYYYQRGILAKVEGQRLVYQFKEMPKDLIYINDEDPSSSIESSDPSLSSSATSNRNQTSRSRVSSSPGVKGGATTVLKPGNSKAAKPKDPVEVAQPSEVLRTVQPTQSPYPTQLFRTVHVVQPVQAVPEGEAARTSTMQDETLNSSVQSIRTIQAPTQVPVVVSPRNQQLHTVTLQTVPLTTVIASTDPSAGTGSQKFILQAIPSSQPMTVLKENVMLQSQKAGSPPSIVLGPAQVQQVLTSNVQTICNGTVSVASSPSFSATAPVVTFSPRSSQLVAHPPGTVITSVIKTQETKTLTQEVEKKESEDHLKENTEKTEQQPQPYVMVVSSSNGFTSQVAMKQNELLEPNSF
# Method in brief: as §1
# [6] = molecular target: T5, EHF (Homo sapiens, UniProt Q9NZC4 1-300); details: protein: recombinant; tags: N-terminal GST; dsDNA, one strand shown
# T5 sequence: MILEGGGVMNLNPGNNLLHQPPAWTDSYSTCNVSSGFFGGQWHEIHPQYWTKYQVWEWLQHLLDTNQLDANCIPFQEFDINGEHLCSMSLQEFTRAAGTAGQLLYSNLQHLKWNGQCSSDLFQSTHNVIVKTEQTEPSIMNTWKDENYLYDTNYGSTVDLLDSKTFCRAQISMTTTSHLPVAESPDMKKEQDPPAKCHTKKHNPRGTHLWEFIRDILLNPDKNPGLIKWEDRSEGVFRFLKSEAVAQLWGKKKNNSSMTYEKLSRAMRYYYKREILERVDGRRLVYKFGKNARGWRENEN
# Method in brief: as §1
# [7] = molecular target: SPI1 (Homo sapiens, UniProt P17947 1-270); details: protein: recombinant; tags: N-terminal GST; dsDNA, one strand shown
# Method in brief: as §1
# [8] = molecular target: SPIB (Homo sapiens, UniProt Q01892 1-262); details: protein: recombinant; tags: N-terminal GST; dsDNA, one strand shown
# Sequence of SPIB (Q01892 whole entry): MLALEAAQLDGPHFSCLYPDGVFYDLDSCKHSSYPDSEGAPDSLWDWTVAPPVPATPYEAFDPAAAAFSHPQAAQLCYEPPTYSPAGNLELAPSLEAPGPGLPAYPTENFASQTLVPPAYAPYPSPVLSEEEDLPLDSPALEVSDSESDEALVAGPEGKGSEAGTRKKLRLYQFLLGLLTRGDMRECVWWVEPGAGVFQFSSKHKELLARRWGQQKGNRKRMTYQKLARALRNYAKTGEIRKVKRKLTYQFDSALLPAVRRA
# Method in brief: as §1
# [9] = molecular target: T6, ELK3 (Homo sapiens, UniProt P41970 1-407); details: protein: recombinant; tags: N-terminal GST; dsDNA, one strand shown
# T6 sequence: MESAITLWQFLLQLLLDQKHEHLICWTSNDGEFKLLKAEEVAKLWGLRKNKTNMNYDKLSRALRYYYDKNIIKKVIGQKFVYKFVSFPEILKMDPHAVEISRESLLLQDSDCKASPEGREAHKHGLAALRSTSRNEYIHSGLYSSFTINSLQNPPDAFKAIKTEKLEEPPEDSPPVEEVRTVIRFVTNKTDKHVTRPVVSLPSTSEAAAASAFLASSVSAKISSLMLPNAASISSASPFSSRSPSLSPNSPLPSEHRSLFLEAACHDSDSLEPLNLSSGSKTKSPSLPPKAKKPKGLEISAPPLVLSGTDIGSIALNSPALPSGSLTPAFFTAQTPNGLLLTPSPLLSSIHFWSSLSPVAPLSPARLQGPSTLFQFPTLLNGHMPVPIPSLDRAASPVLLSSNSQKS
# Method in brief: as §1
# [10] = molecular target: T7, FEV (Homo sapiens, UniProt Q99581 1-238); details: protein: recombinant; tags: N-terminal GST; dsDNA, one strand shown
# T7 sequence: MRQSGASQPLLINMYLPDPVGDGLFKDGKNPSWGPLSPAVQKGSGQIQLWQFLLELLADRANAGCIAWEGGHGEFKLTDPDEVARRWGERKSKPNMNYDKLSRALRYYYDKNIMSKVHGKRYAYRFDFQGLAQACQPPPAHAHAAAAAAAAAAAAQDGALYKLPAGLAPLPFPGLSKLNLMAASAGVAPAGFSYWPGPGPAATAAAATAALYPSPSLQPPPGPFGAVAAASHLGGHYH
# Method in brief: as §1
# [11] = molecular target: ETV5 (Homo sapiens, UniProt P41161 1-510); details: protein: recombinant; tags: N-terminal GST; dsDNA, one strand shown
# Sequence of ETV5 (P41161 whole entry): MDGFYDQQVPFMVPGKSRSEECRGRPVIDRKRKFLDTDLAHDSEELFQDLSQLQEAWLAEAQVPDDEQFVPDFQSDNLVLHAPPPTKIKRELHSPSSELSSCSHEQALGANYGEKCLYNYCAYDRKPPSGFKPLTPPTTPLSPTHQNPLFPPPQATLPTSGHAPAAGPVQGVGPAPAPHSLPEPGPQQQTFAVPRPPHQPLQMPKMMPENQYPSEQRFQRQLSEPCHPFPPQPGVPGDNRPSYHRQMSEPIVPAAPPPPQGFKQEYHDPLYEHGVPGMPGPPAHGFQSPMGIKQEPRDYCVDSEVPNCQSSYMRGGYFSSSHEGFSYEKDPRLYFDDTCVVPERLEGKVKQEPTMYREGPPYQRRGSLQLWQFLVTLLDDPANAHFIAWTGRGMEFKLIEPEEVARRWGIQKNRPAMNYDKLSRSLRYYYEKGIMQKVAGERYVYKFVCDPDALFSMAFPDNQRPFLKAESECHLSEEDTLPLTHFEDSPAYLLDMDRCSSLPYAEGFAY
# Method in brief: as §1
# [12] = molecular target: HSF1 (Homo sapiens, UniProt Q00613 1-529); details: protein: recombinant; tags: N-terminal GST; chain copies: 3; dsDNA, one strand shown
# Sequence of HSF1 (Q00613 whole entry): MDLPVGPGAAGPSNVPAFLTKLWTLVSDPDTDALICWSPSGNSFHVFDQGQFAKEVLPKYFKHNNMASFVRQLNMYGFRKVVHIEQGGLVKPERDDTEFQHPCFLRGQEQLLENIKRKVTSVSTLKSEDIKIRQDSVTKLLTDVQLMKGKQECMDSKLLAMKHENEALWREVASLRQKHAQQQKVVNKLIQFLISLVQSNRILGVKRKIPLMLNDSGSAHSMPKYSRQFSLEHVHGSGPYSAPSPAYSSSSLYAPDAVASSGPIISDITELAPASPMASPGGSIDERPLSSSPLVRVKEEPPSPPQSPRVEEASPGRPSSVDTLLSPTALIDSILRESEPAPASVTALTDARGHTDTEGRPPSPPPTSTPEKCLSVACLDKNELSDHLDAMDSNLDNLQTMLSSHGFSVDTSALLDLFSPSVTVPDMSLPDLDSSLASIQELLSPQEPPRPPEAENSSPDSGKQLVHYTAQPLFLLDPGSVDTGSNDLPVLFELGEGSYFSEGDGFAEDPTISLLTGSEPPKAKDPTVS
# Method in brief: as §1
# [13] = molecular target: T8, SPIC (Homo sapiens, UniProt Q8N5J4 1-248); details: protein: recombinant; tags: N-terminal GST; dsDNA, one strand shown
# T8 sequence: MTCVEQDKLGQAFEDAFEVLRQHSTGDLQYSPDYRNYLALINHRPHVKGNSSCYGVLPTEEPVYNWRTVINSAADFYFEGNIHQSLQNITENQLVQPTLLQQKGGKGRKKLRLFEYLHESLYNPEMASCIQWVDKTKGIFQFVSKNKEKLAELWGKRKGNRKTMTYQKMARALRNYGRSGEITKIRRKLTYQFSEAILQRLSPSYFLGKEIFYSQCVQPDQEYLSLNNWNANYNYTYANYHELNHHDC
# Method in brief: as §1
# [14] = molecular target: ELF4 (Homo sapiens, UniProt Q99607 1-663); details: protein: recombinant; tags: N-terminal GST; dsDNA, one strand shown
# Sequence of ELF4 (Q99607 whole entry): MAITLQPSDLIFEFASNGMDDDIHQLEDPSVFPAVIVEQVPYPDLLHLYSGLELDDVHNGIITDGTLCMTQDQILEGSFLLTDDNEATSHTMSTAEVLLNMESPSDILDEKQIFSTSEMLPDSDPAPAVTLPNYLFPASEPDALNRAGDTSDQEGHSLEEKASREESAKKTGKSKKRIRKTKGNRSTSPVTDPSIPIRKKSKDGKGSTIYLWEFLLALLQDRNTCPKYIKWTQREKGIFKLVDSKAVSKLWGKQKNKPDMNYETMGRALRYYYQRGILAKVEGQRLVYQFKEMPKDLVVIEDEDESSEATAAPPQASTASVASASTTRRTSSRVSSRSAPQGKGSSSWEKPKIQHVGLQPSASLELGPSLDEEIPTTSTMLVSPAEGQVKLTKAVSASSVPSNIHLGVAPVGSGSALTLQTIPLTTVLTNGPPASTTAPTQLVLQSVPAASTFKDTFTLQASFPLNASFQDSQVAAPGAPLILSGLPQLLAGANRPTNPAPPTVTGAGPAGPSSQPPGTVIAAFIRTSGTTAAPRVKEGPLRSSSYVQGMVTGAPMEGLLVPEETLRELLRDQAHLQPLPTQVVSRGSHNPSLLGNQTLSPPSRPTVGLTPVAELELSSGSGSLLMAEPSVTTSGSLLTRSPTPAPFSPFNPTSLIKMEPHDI
# Method in brief: as §1
# [15] = molecular target: T9, ELK4 (Homo sapiens, UniProt P28324-2 1-405); details: protein: recombinant; tags: N-terminal GST; dsDNA, one strand shown
# T9 sequence: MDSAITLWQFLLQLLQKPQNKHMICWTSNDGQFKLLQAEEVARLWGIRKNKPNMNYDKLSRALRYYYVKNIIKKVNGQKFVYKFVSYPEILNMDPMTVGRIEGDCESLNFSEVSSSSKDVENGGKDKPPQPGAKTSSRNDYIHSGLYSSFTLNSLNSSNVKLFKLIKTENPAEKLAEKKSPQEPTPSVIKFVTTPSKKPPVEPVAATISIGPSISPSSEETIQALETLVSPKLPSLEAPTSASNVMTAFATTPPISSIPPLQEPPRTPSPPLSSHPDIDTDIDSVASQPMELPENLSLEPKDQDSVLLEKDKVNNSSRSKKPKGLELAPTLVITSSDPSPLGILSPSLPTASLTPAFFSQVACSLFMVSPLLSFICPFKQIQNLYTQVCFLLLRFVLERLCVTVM
# Method in brief: as §1
# [16] = molecular target: T10, ETV2 (Homo sapiens, UniProt O00321 1-342); details: protein: recombinant; tags: N-terminal GST; dsDNA, one strand shown
# T10 sequence: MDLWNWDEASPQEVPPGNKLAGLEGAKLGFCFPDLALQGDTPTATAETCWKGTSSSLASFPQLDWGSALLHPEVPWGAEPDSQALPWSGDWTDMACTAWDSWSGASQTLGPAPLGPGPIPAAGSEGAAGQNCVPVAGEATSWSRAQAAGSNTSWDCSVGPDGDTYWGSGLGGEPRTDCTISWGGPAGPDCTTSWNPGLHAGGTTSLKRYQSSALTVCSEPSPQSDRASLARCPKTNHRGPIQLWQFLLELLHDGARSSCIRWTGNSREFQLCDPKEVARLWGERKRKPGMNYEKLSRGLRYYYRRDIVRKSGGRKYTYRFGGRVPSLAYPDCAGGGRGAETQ
# Method in brief: as §1
# [17] = molecular target: T11, ELF3 (Homo sapiens, UniProt P78545 1-371); details: protein: recombinant; tags: N-terminal GST; dsDNA, one strand shown
# T11 sequence: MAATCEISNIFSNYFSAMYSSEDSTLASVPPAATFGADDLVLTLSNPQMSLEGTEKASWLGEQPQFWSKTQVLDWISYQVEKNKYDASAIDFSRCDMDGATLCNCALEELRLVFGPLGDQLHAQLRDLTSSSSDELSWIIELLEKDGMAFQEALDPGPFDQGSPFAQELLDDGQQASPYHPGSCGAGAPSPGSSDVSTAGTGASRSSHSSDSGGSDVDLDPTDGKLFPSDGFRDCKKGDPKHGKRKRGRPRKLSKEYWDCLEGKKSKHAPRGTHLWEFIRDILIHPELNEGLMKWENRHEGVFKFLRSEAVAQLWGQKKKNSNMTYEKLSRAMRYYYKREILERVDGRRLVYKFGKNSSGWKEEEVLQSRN
# Method in brief: as §1
# [18] = molecular target: CRX (Homo sapiens, UniProt O43186 1-299); details: protein: recombinant; tags: N-terminal GST; dsDNA, one strand shown
# Sequence of CRX (O43186 whole entry): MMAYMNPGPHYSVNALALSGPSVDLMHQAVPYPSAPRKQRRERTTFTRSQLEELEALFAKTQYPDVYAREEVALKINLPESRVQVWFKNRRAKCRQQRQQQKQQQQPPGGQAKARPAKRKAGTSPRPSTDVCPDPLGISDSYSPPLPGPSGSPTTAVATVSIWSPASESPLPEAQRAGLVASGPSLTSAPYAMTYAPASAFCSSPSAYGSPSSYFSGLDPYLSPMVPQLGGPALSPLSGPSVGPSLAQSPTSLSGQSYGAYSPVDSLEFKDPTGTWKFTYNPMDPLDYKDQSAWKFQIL
# Method in brief: as §1
# [19] = molecular target: ETV1 (Homo sapiens, UniProt P50549 1-477); details: protein: recombinant; tags: N-terminal GST; dsDNA, one strand shown
# Sequence of ETV1 (P50549 whole entry): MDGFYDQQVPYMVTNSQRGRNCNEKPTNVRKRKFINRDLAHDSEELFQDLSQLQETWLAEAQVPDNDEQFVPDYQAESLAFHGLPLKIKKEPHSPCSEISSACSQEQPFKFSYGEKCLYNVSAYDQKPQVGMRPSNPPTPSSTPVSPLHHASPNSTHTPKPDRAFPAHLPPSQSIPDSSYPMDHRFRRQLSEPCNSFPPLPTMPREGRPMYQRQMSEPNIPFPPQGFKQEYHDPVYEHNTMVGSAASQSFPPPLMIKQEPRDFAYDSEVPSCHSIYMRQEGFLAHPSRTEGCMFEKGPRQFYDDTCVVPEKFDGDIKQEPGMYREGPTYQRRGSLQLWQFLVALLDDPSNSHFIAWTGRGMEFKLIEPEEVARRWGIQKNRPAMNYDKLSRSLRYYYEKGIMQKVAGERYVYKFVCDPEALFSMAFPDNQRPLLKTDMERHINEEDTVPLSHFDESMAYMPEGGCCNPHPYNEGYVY
# Method in brief: as §1
sequence,measurement,setting,value
GCTACT,binding signal,[1],"1.37 fold enrichment (6-mer frequency, TF over GST control)"
same,binding signal,[2],"1.25 fold enrichment (6-mer frequency, TF over GST control)"
same,binding signal,[3],"1.32 fold enrichment (6-mer frequency, TF over GST control)"
same,binding signal,[4],"1.38 fold enrichment (6-mer frequency, TF over GST control)"
same,binding signal,[5],"1.35 fold enrichment (6-mer frequency, TF over GST control)"
same,binding signal,[6],"1.33 fold enrichment (6-mer frequency, TF over GST control)"
same,binding signal,[7],"1.27 fold enrichment (6-mer frequency, TF over GST control)"
same,binding signal,[8],"1.23 fold enrichment (6-mer frequency, TF over GST control)"
same,binding signal,[9],"1.29 fold enrichment (6-mer frequency, TF over GST control)"
same,binding signal,[10],"1.43 fold enrichment (6-mer frequency, TF over GST control)"
same,binding signal,[11],"1.39 fold enrichment (6-mer frequency, TF over GST control)"
same,binding signal,[12],"1.07 fold enrichment (6-mer frequency, TF over GST control)"
same,binding signal,[13],"1.3 fold enrichment (6-mer frequency, TF over GST control)"
same,binding signal,[14],"1.28 fold enrichment (6-mer frequency, TF over GST control)"
same,binding signal,[15],"1.38 fold enrichment (6-mer frequency, TF over GST control)"
same,binding signal,[16],"1.17 fold enrichment (6-mer frequency, TF over GST control)"
same,binding signal,[17],"1.47 fold enrichment (6-mer frequency, TF over GST control)"
same,binding signal,[18],"1.09 fold enrichment (6-mer frequency, TF over GST control)"
same,binding signal,[19],"1.32 fold enrichment (6-mer frequency, TF over GST control)"
